# The full ranking holds about 68,000 sequences; the median of “fluorescence intensity (a.u.)” is about 9,100, and the highest 2% start at about 16,000. The list comes from a sample in which the highest values are over-represented; it also holds similar and randomly drawn sequences.
# Biological target: OsWRKY34 (Oryza sativa, UniProt Q0JBA9 1-250)
# Test: protein-binding microarray (RPBM); PBS, 2% BSA, 51.3 ng/ul salmon testes DNA, 50 uM zinc acetate, 200 nM TF, 25 C, 1 h; high values mean tight binding
# Details: protein: recombinant; tags: N-terminal polyhistidine and DsRed monomer fusion (pET32a); label: CyDye5-dUTP incorporated in the synthesized complementary strand; 3' TTTTT single-stranded linker to array surface; dsDNA, one strand shown
# Summary of the method: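 A custom Agilent array was converted to double-stranded form by primer extension with Cy5-dUTP and blocked with 2% BSA. Protein at 200 nM in PBS with 2% BSA, salmon testes DNA and 50 µM zinc acetate was applied for 1 h at 25 °C, followed by washing. The proteins were polyhistidine–DsRed N-terminal fusions of transcription factors, expressed in E. coli BL21-CodonPlus and Ni–NTA-purified. The binding signal is per-feature fluorescence intensity (arbitrary units) from an Axon 4000B scanner.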
# OsWRKY34, sequence (Q0JBA9 entry or part of it): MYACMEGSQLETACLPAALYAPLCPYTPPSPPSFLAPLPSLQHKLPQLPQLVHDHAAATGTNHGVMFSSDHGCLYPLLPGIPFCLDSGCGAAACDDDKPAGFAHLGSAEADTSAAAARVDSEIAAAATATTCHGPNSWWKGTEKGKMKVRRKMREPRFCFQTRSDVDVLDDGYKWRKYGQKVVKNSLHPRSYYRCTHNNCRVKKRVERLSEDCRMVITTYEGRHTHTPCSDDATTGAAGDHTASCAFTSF
row,Sequence,binding signal
1,TATTACTCCCTTCGTATTTTAATGTATGACGCCGTTGACTCGGAGTCACCTAGTGCAG,8820 fluorescence intensity (a.u.)
2,TTAACTGCAACCATAAGTTTCTGCGCCTAACTTTGATCGTCGGAGTCACCTAGTGCAG,8850 fluorescence intensity (a.u.)
3,TGGTTTTTCATTTTGTGTGCGTGTGCACGTTTGTGTGGGGCGGAGTCACCTAGTGCAG,12700 fluorescence intensity (a.u.)
4,TGAGTTGTTTTGTTGATAGGTATAGATATGAATCGAATTACGGAGTCACCTAGTGCAG,8950 fluorescence intensity (a.u.)
5,TCTCTTTTCTCATTTTTTCGCTTGCCACATCATTTTCTATCGGAGTCACCTAGTGCAG,9600 fluorescence intensity (a.u.)
6,CACACATAAACTTTTAACTTTTTTATCACATCGTTTTAATCGGAGTCACCTAGTGCAG,8490 fluorescence intensity (a.u.)
7,AATGTATGACGCCGTTGACTTTTTGCCCAACGTTTGACCACGGAGTCACCTAGTGCAG,38700 fluorescence intensity (a.u.)
8,ATGCGGATCTGAGTGGTGGTGGTGGTGGACTGGTGGTTGCCGGAGTCACCTAGTGCAG,11000 fluorescence intensity (a.u.)
9,TACTCCTTATATTCCTTCATTTTTCAGCCTCGATCAGCTCCGGAGTCACCTAGTGCAG,8130 fluorescence intensity (a.u.)
10,GTGTTTGATTTGCCTCTCTTAAGAACCACTGTGAAAACATCGGAGTCACCTAGTGCAG,9680 fluorescence intensity (a.u.)
11,CTCTCTCTCTCTCTCTCTCTCTGCTGTTTTCTGTATCTGACGGAGTCACCTAGTGCAG,10100 fluorescence intensity (a.u.)
12,CGTTGACTTTTTCTTACATGTTTGACCATTCGTCTTATTTCGGAGTCACCTAGTGCAG,35300 fluorescence intensity (a.u.)
13,TTGTTGATTTTTTTTCAGAATTTTTATCACTATTTGTCTTCGGAGTCACCTAGTGCAG,8570 fluorescence intensity (a.u.)
14,CCAATTTCTCTCTCCACATCTCTCTGTGTTTCTTTTATTTCGGAGTCACCTAGTGCAG,9680 fluorescence intensity (a.u.)
15,GACGTATCATAGTCTCTGTTTAGATTTCTAGTACTATGATCGGAGTCACCTAGTGCAG,9340 fluorescence intensity (a.u.)
16,ATACAACTTCGTCTGGCGCCCTCAATCGATCTCGCTCTATCGGAGTCACCTAGTGCAG,9870 fluorescence intensity (a.u.)
17,TTCTTGCTAGTTCTTGTAGTATCTGGTTCTTGCTAGTTCTCGGAGTCACCTAGTGCAG,10800 fluorescence intensity (a.u.)
18,AGGTTGCCAGCGTGTGGGGTGGGTTATTTTCGTGTGCGGGCGGAGTCACCTAGTGCAG,11100 fluorescence intensity (a.u.)
19,TTCTTCGGTGGTGGTGGTGGTGGGATGGAAGAGGAGGAAGCGGAGTCACCTAGTGCAG,25800 fluorescence intensity (a.u.)
20,TGCAAAGTAGTAGTTGGGGATTTAATAGTGGCTTACAATACGGAGTCACCTAGTGCAG,8620 fluorescence intensity (a.u.)
21,TCTCTTTCTCTCTCTCCTCTTCTTCCTTGGCGAGTTGTGCCGGAGTCACCTAGTGCAG,8080 fluorescence intensity (a.u.)

row,Sequence,binding signal
1,CTTGCTCTCCTCTCTCGTGCTCCATCGATCGATCGATCTCCGGAGTCACCTAGTGCAG,9660 fluorescence intensity (a.u.)
2,CCCGAACCCACCACCTCCGCCCATTTCCGCCTCCTCTCGACGGAGTCACCTAGTGCAG,9190 fluorescence intensity (a.u.)
3,GTGGTGGTGGTGTGTGAGCTCGGGGCTTGGGGTTTTGCGGCGGAGTCACCTAGTGCAG,13300 fluorescence intensity (a.u.)
4,TTACAAGACTTAATTTCAAGGTCCGTCGATTGTCTCTCCACGGAGTCACCTAGTGCAG,8830 fluorescence intensity (a.u.)
5,TCGAAATGTTTGACACCGTTGACTTTTTAGCACATGTTTACGGAGTCACCTAGTGCAG,19000 fluorescence intensity (a.u.)
6,ATTTTAATTAATCTCGTGTTGGGTTCTTATATGGTTTTTCCGGAGTCACCTAGTGCAG,8350 fluorescence intensity (a.u.)
7,ATGGGGTGTTTTTTTTTTCGCTATATTCTCTTAGAACTGTCGGAGTCACCTAGTGCAG,18000 fluorescence intensity (a.u.)
8,GGGTGTGTAAGGGTAGGTGGAGGGGTGGGTGATGCGAGATCGGAGTCACCTAGTGCAG,20400 fluorescence intensity (a.u.)
9,AGATGACGCCGTTGACTTTTTCTTACATATTTGACCATTCCGGAGTCACCTAGTGCAG,25400 fluorescence intensity (a.u.)
10,GTCGCCATCTTCCCATCCCCGCGCCGCCGTCCACCATGAGCGGAGTCACCTAGTGCAG,17200 fluorescence intensity (a.u.)
11,TCAACTCCTCCCTGAGTCTAGTCCCGATCCGCCGTTGACCCGGAGTCACCTAGTGCAG,13000 fluorescence intensity (a.u.)
12,AGACGAACAGTCAAATATGTGCTAAAAAGTCAACGGTGTCCGGAGTCACCTAGTGCAG,17500 fluorescence intensity (a.u.)
13,CGTAGTAATGTCTGAATTCACCGCCTTAATCCTGTCACGACGGAGTCACCTAGTGCAG,8450 fluorescence intensity (a.u.)
14,TGGAAAGAGGAGGGCGGGGAGAGGACTGGGGAGGGCGGGGCGGAGTCACCTAGTGCAG,17700 fluorescence intensity (a.u.)
15,CATATGCACTAACAAAACCGAGTAGGAGGGTGGGTATTTGCGGAGTCACCTAGTGCAG,8580 fluorescence intensity (a.u.)
16,CCTCTGGTCACGCATTCTACACAGAATCTCTGGTTTTCCCCGGAGTCACCTAGTGCAG,9500 fluorescence intensity (a.u.)
17,ATGCTTGCTTGCCTGCCTTATCTGCGTCTTGAATTGCATCCGGAGTCACCTAGTGCAG,10100 fluorescence intensity (a.u.)
18,AACTCTGGCACGATTTTTTTTATTGCAGTTTTCGTCGGATCGGAGTCACCTAGTGCAG,11400 fluorescence intensity (a.u.)
19,CACACGCACGCTTCTCACGTACATATCGATCGCAAATATCCGGAGTCACCTAGTGCAG,8490 fluorescence intensity (a.u.)
20,ATATCTGCTTCTACGTCGTCTACGAAGCCGCCGAGACGTCCGGAGTCACCTAGTGCAG,9320 fluorescence intensity (a.u.)
21,CCATCACCACCTCCCGATCCGCGCGCTTTCTCTCCCGCGCCGGAGTCACCTAGTGCAG,9090 fluorescence intensity (a.u.)

row,Sequence,binding signal
1,GAGAGGATGGAGGTGGATGAGGGAGAGGGGCGGGAGACCGCGGAGTCACCTAGTGCAG,9460 fluorescence intensity (a.u.)
2,TTTTTTTATTTTTTTTGAAATATTTTTTGTTGGGTTTTTTCGGAGTCACCTAGTGCAG,13100 fluorescence intensity (a.u.)
3,GACACCACATAAAGACACCCATCCCCGTGATCAACTACCTCGGAGTCACCTAGTGCAG,8320 fluorescence intensity (a.u.)
4,GGGAGTGTGGAGGTGTTGTGCTGCGGCGTGGGTGTGTTGGCGGAGTCACCTAGTGCAG,8640 fluorescence intensity (a.u.)
5,TCCTTTCCTACATGTCGCCTTTGCCGTCGCCTCAACCACACGGAGTCACCTAGTGCAG,14200 fluorescence intensity (a.u.)
6,ACCCACTGATCACGAAATCCACACACTGGCCACATCCAAACGGAGTCACCTAGTGCAG,8340 fluorescence intensity (a.u.)
7,ACCACTTGGCTTTCTTTCTTTTATCCGGTTAGTTCCGGCGCGGAGTCACCTAGTGCAG,8090 fluorescence intensity (a.u.)
8,CGACTACTCGGCCGGCCACCTGCGCCGTCTCTACCCCGAGCGGAGTCACCTAGTGCAG,9320 fluorescence intensity (a.u.)
9,ATGAGTGATTGATTTCTTGTTTATAGGAGTGGGTTGTTCACGGAGTCACCTAGTGCAG,11200 fluorescence intensity (a.u.)
10,TTTTTGGGGTTTTCTCTTCTTGATTGATTCGTTCTTGGCGCGGAGTCACCTAGTGCAG,13100 fluorescence intensity (a.u.)
11,TTCTGAACCGTGTTAAAATGCTACAAAATTTTCCCTTTTTCGGAGTCACCTAGTGCAG,8570 fluorescence intensity (a.u.)
12,ACCACCACCGTCTCAACTCTCTCTCAGACTGTCCGCCATGCGGAGTCACCTAGTGCAG,8030 fluorescence intensity (a.u.)
13,CACTGCCACTCGCCACCCAGCTCCGTCCTATGCCTCCGCGCGGAGTCACCTAGTGCAG,12400 fluorescence intensity (a.u.)
14,GGGCCCCAGTCAGGGTGCGGGGCCACGGAGGGGTCGGGGACGGAGTCACCTAGTGCAG,9260 fluorescence intensity (a.u.)
15,CTGTTGGTCAATCGCCGAACTTACCGCCGCGCCGGCCATGCGGAGTCACCTAGTGCAG,9410 fluorescence intensity (a.u.)
16,GTTGTCTAGTGCTTGCTATTCTTCTACTAGTAGTATTATACGGAGTCACCTAGTGCAG,9570 fluorescence intensity (a.u.)
17,AAGGTTGGCATGACAATTCTCACTACTTGGACTAACAGTTCGGAGTCACCTAGTGCAG,8310 fluorescence intensity (a.u.)
18,ATTTTGGGACAGAGGTAGCAGTGAACTACACGTACCTTGTCGGAGTCACCTAGTGCAG,21500 fluorescence intensity (a.u.)
19,ATCCCCAGCCTCCAATACCGGTCCCGTGCTTGTTTTTCTTCGGAGTCACCTAGTGCAG,9470 fluorescence intensity (a.u.)
20,GGCGGCGGAGGAGGAGGAGGCGCGAGGGGAGGCGAGCATGCGGAGTCACCTAGTGCAG,8150 fluorescence intensity (a.u.)
21,GGAAGATTACCCTGTTTACCACTCACTGTACGATGATTATCGGAGTCACCTAGTGCAG,9260 fluorescence intensity (a.u.)

row,Sequence,binding signal
1,AGGCTACACTATTAAACTTGCTCTTCTCAAGCTACTTCAACGGAGTCACCTAGTGCAG,8190 fluorescence intensity (a.u.)
2,CAGCACCAACGTTCTCTTCGGCCGATTCGGCGATTGCATCCGGAGTCACCTAGTGCAG,8930 fluorescence intensity (a.u.)
3,GTCCTTTACACTGATCCTGCACATCGCTCACTGTTTTCTTCGGAGTCACCTAGTGCAG,16800 fluorescence intensity (a.u.)
4,GGCTCCAAATCATCTGCCTTCATTGTCAGGCTTCAGTAATCGGAGTCACCTAGTGCAG,10400 fluorescence intensity (a.u.)
5,TTGTTTGACTCTTTTTTAATTAAATTTCTATAAGTTTAATCGGAGTCACCTAGTGCAG,8280 fluorescence intensity (a.u.)
6,TATATATATATATATATATATATATCTGATGCTCTCTTGCCGGAGTCACCTAGTGCAG,31700 fluorescence intensity (a.u.)
7,GACTTTTTAGCATATGTTTGACCGTTCGTCTTATTCAAAACGGAGTCACCTAGTGCAG,10600 fluorescence intensity (a.u.)
8,AAGAGGGTGGGTTGTTGGGGAGAGGGGAGGGAGGAGGATTCGGAGTCACCTAGTGCAG,20100 fluorescence intensity (a.u.)
9,CTAATTAGTACTGCAATTTTGGGTCCTTGGGTTGTTAGAACGGAGTCACCTAGTGCAG,16900 fluorescence intensity (a.u.)
10,ATTCAACACTTTTAAAATATTTTGATTGCGGTTTCTTTTACGGAGTCACCTAGTGCAG,9530 fluorescence intensity (a.u.)
11,CGTCATATTTGCACCGTTTGGGTAGGGTGGGGATGGGGTGCGGAGTCACCTAGTGCAG,18700 fluorescence intensity (a.u.)
12,CAATTCACGCCACCCGCTCCGCCTCTCGCCGCCTCGACCGCGGAGTCACCTAGTGCAG,11000 fluorescence intensity (a.u.)
13,CGTGGGGTGGGATCGGAAGCAGTGGAGTTGTTTTTATTATCGGAGTCACCTAGTGCAG,16500 fluorescence intensity (a.u.)
14,CTTGGATTCTGAGGTGGGCTTGAACTTGATATGAATTAGGCGGAGTCACCTAGTGCAG,8100 fluorescence intensity (a.u.)
15,AACCCATTACATAGCTGCAAGAAACCCAATCTTTCTTTACCGGAGTCACCTAGTGCAG,8420 fluorescence intensity (a.u.)
16,CCGCTACAACACTCAACACCATACCACATGTCATCTCCGTCGGAGTCACCTAGTGCAG,8060 fluorescence intensity (a.u.)
17,CATATTTTAATTTTAATGTATGACACCGTTGACTTTTCGACGGAGTCACCTAGTGCAG,16000 fluorescence intensity (a.u.)
18,AATAGATGACGTTGTTGACTTTTTCTCATATGTTTGACCACGGAGTCACCTAGTGCAG,13000 fluorescence intensity (a.u.)
19,AACCACTCGCTTCCAAACAATCCAAACCTTCCATGCCATTCGGAGTCACCTAGTGCAG,64700 fluorescence intensity (a.u.)
20,CCCGTCGATCCACCGCGGGGACAAGCTCTAGATCTCTCTCCGGAGTCACCTAGTGCAG,8440 fluorescence intensity (a.u.)
21,CGTTGGAACGTGCGGGTGTGGGGAAACTGAGGGTGAGGATCGGAGTCACCTAGTGCAG,8600 fluorescence intensity (a.u.)

# Source: PMC7819943, “Rice protein-binding microarrays: a tool to detect cis-acting elements near promoter regions in rice”
